We go through 104 compounds from ChEMBL document CHEMBL4888484, “Replenishing the malaria drug discovery pipeline: Screening and hit evaluation of the MMV Hit Generation Library 1 (HGL1) against asexual blood stage Plasmodium falciparum ,using a nano luciferase reporter read-out” (2022).

Among all 4,800 compounds or so, about 420 (8.8%) showed an effect of 50% or more. What follows is part of a selection rich in strong results, with near analogues and random picks from the rest.

In this experiment the test system is Plasmodium falciparum. As to the kind of experiment: Confirmatory screen in NF54 nanoGlo assay, in single point, at 2uM, 72h. The format is functional, Erythrocyte. The settings on record: timepoint 72 hour.
For `COc1ccc(C2=NN(C(C#N)c3cccc(OC)c3O)C(c3ccccc3)C2)cc1` (centres undefined), the “% Inhibition” value was 4%.
Under `Cc1nnc(NC(=O)[C@H](C)c2ccc(-c3ccccc3)c(F)c2)s1` stands -19%.
As to `COc1cccc(Cn2nc3ccc(S(=O)(=O)N4CCCC4)cn3c2=O)c1`, the “% Inhibition” value is reported as 2%.
In the case of `Cc1coc(-c2cc(NC(=O)N(CCO)CC(F)F)ccc2C)n1`, the “% Inhibition” value is given as -5%.
Take `CC[C@H]1C[C@@H]1CNC(=O)c1cccc(NC(=O)c2ccco2)c1`: the “% Inhibition” value is reported as -7%.
Then `Cc1cccc(C)c1NC(=O)c1cc(-c2cccc3ccccc23)[nH]n1`, with 2%; and `COCc1cc(F)ccc1NC(=O)NC1CCN(c2cc(C)nc(C)n2)CC1`, with -5%.
Regarding `CC(NC(=O)N1CCCCC1)(C(F)(F)F)C(F)(F)F`, the “% Inhibition” value is 7%.
For `COc1ccc([C@@H]2CN(S(=O)(=O)c3ccc(OC)cc3)CCN2C)cc1`, the “% Inhibition” value is 1%.
As for `COc1cc(CNCc2cccs2)ccc1OCc1ccccc1C`, the “% Inhibition” value turned out to be -7%.
For the compound `Cc1csc(C(C)(C)NC(=O)NCCC2=CCCC2)n1`, the “% Inhibition” value was -3%.
Take `Cc1c(C(=O)NC2CC2)cc(-c2ccccc2)n1C`: the “% Inhibition” value is listed as -3%.
As to `COC(=O)c1cc(Cl)c(Cl)cc1N`, the “% Inhibition” value is on record as -6%.
With `Nc1nccnc1C(=O)NCc1ccc(Cn2ccnc2)cc1`, the “% Inhibition” value is given as -5%.
Take `CN(Cc1cccnc1)c1ccc(S(=O)(=O)C(F)F)cc1`: the “% Inhibition” value is -5%.
`Cc1ccc2nc(C3CC3)cc(C(=O)N3C[C@@H](O)C[C@H]3CO)c2c1`: the “% Inhibition” value was -4%.
On to `Cn1cncc1CC(=O)Nc1ccnc(NC(=O)OC(C)(C)C)c1`, for which the “% Inhibition” value is on record as 96%.
In the case of `O=C(c1ccc2c(c1)OCO2)N1CCn2c1nc1ccccc12`, the “% Inhibition” value is reported as 65%.
Consider `O=c1[nH]c2nc(N3CCC(N4CCCCC4)CC3)ncc2c(=O)n1-c1ccc2c(c1)OCO2`, for which the “% Inhibition” value is -9%.
As for `O=C(c1cc2c(s1)CCCC2)N1CCC[C@H](c2nnc3ccccn23)C1`, the “% Inhibition” value was -17%.
Then `O=C(c1coc(-c2ccccc2)n1)N1CCc2cc(Br)ccc21`, with -4%; and `Cc1ccc(S(=O)(=O)Cc2nc(-c3ccc(C(=O)NCc4ccc(C)o4)cc3)oc2C)cc1`, with -18%; and `Cc1cccc(NC(=O)[C@@H](C#N)C(=O)c2ncoc2C)c1`, with -14%.
With `CS(=O)(=O)Nc1nc2ccc(NC(=O)c3cc(-c4ccccc4)nc4ccccc34)cc2s1`, the “% Inhibition” value is reported as 0%.
In the case of `CCOC(=O)c1sc(NC)nc1C(F)(F)F`, the “% Inhibition” value was -19%.
Consider `Cc1cc(=O)[nH]c(-n2nc(C3CC3)cc2NC(=O)C(C)(C)Oc2ccc(Cl)cc2)n1`, for which the “% Inhibition” value is recorded as 85%.
As for `Cc1ccc(NS(=O)(=O)c2ccc(NC(=O)Cc3ccccc3)cc2)cc1C`, the “% Inhibition” value stood at 2%.
With `CC1CC(Nc2ncnc3cc(Br)ccc23)CCN1C` (centres undefined), the “% Inhibition” value is 96%.
As for `COCCN1CC2(CCCC2)N(C(=O)COc2ccc(F)cc2)CC1=O`, the “% Inhibition” value is given as -7%.
Consider `CCCCC12CN(S(=O)(=O)c3ccccc3)CC(C)(CN(S(=O)(=O)c3ccccc3)C1)C2=O`, for which the “% Inhibition” value is -5%.
Under `CC1(C)C(NCC(O)COc2ccc(F)c(F)c2)[C@@H]2CCC[C@@H]21` (some centres undefined) stands 72%.
Consider `Cc1ccc([C@@H]2c3cccn3CCCN2Cc2cccs2)cc1C`, for which the “% Inhibition” value is 10%.
Then `CCOCCCNC/C=C/c1ccccc1`, with -5%; and `CCS(=O)(=O)C1CN(C(=O)c2ccnn2C2CCCC2)C1`, with -7%; and `Cc1nn(C(C)(C)C)c2nc(C3CC3)cc(C(=O)N(C)c3ccccc3)c12`, with 81%.
`COC(=O)c1c(NC(C)=O)c2cc(NC3CCOCC3)cnc2n1CCc1ccc(OC)cc1`: the “% Inhibition” value is 70%.
For `CC(C)[C@@H]1CN(C(=O)c2ccncc2)c2ccccc2N1`, the “% Inhibition” value came out at -7%.
On to `COc1ccc(Cl)cc1C(=O)N(C1CCOCC1)[C@H]1CCCN(S(C)(=O)=O)C1`, for which the “% Inhibition” value is reported as -9%.
In the case of `C[C@H]1CC(C)(C)N(C)c2ccc(/C=C/c3c(C(=O)O)cnc4ccnn34)cc21`, the “% Inhibition” value is listed as 7%.
As to `CCN1CCN(c2cccc(NC(=O)c3ccc4[nH]c5ccccc5c(=O)c4c3)c2)CC1`, the “% Inhibition” value is reported as 93%.
For `COC(=O)c1c(NC(=O)[C@H]2CCCN(S(=O)(=O)c3cnn(C)c3C)C2)cnn1C`, the “% Inhibition” value was 4%.
Regarding `Clc1ccccc1COc1ccc(CNC2CCCCC2)cc1`, the “% Inhibition” value was -2%.
Take `O=C(COc1ccccc1)N1CC(n2cnnc2C2CC2)C1`: the “% Inhibition” value is given as -11%.
Then `CC[C@@H](CO)NC(=O)Nc1ccc(Cl)cc1`, with 6%.
With `CNCCc1c(-c2ccccc2)[nH]n(-c2ccccc2)c1=O`, the “% Inhibition” value is 63%.
As to `CCCN1CCC(NCc2ccc(-c3cccc(Cl)c3Cl)o2)CC1`, the “% Inhibition” value was found to be 65%.
For the compound `COc1ccc(-n2nc(C(=O)N3CCN(c4ccccc4)CC3)c(=O)cc2OC)cc1`, the “% Inhibition” value is given as -5%.
Then `O=C(NCc1cccc(F)c1)[C@H]1CCCN(c2nc3ccccc3n(Cc3ccccc3)c2=O)C1`, with 5%; and `Cc1ccc(C(=O)Nc2ccc3c(c2)OC(C)(C)C(=O)N3)cc1`, with -4%.
Regarding `CCc1nc2cc(N3CCC(C(=O)Nc4ccc5c(c4)OCO5)CC3)cnc2nc1CC`, the “% Inhibition” value stood at 61%.
Then `CNCCCNC(=O)c1ccc(Br)cc1C`, with 5%; and `Cc1cc(-c2csc(CN3C(=O)CNC3=O)n2)cc(C)c1F`, with -4%; and `Cc1noc([C@H](C)S(=O)(=O)Cc2cc(C)on2)n1`, with 0%.
Then `COc1ccccc1N1CCN(c2nc(Nc3ccc(F)cc3)c3nc[nH]c3n2)CC1`, with -18%.
As to `CC(C)(CC(=O)Nc1ccc2oc(C3CC3)nc2c1)C(=O)O`, the “% Inhibition” value turned out to be -2%.
Then `CS(=O)(=O)N1C[C@@H]2CCCN2c2cc(C(F)(F)F)ccc21`, with 4%.
Then `Cc1csc(NC(=O)NCCc2cc(F)cc3c2OCOC3)n1`, with -14%.
For the compound `COc1ccc(CNCc2ccc(C)cc2)cc1Cn1ccnc1`, the “% Inhibition” value is 42%.
On to `Cc1ccc(CC[C@H]2Nc3ccccc3C(c3ccccc3)(c3ccccc3)O2)o1`, for which the “% Inhibition” value is 74%.
Under `Cc1noc(C)c1CN1CCNC(=O)CC1` stands -11%; under `CC(C)(C)OC(=O)N1CCC2(CC1)NN=C1C=C(N3CCN(c4ccccc4F)CC3)N=CN12`, -8%; under `O=C(NCc1cccc(C(F)(F)F)c1)c1csc(C(=O)NC2CCCC2)n1`, -14%.
With `FC(F)Oc1ccc(-c2c[n+](-c3cccc(C(F)(F)F)c3)c3n2CCCCC3)cc1`, the “% Inhibition” value is on record as 44%.
Then `Clc1ccc(COc2ccc(Cl)cc2CNCCCn2ccnc2)c(Cl)c1`, with 95%; and `CCc1ccc(C2=C[C@@H](c3cccc(OC)c3)n3ncc(C(=O)Nc4ccc(C)cc4)c3N2)cc1`, with 70%; and `Cc1ccccc1C(=O)NCC(=O)NCCc1c[nH]c2ccccc12`, with -7%.
Under `CCOc1cc(N2CCOCC2)c(OCC)cc1NC(=O)c1ccc(C)c(NC(=O)c2ccco2)c1` stands 22%; under `Cc1cc(C(=O)NCCCn2cccn2)nc(N2CCOCC2)n1`, 0%.
Consider `COc1ccc(CCNc2nc(-c3ccc(OC)cc3F)c3c(N)n(-c4ccc(Cl)cc4)nc3n2)cc1`, for which the “% Inhibition” value was 59%.
`Clc1cc(CNCCc2ccccc2)ccc1OCc1ccccc1`: the “% Inhibition” value is given as -6%.
As to `COc1cccc(-c2cc(C(=O)Nc3ccc(F)c(Cl)c3)c3c(C)nn(C)c3n2)c1`, the “% Inhibition” value is reported as -4%.
`CCN1CCN(C(=O)c2ccccc2N2CCC(NC(=O)c3cccc(Br)c3)CC2)CC1`: the “% Inhibition” value is recorded as 44%.
Then `c1cc(-c2noc(C3CC3)n2)nc(N2CCNCC2)n1`, with -12%; and `O=C(NCc1ccncc1)c1cc(C(=O)C2CCCCC2)c[nH]1`, with -7%.
For `O=C(COCC(=O)Nc1cccc(Cl)c1Cl)NCCC1=CCCCC1`, the “% Inhibition” value was -3%.
For `O=C(c1ccccc1)c1c[nH]c2c(F)cc(F)cc2c1=O`, the “% Inhibition” value is given as -5%.
As to `CC1CCCC(C)N1C(=O)CN(C)c1cccc2cccnc12` (centres undefined), the “% Inhibition” value turned out to be -7%.
Then `COc1cc(C(=O)N2CCN(c3ccccc3)CC2)cc2occc12`, with -2%; and `O=C(CCc1nc(CN2CCN(S(=O)(=O)c3ccc(F)cc3)CC2)no1)N1CCCC1`, with -4%.
Under `CC[n+]1c(C)sc2cc(-c3ccccc3)sc21` stands -15%.
Turning to `CC(=O)Nc1ccccc1CC(c1c[nH]c2ccccc12)c1c[nH]c2ccccc12`, the “% Inhibition” value is recorded as 0%.
Then `Oc1cccc(CN2CCC3(CC2)C[C@H](c2ccccc2)CN(C2CC2)C3)c1`, with 31%; and `CCc1ccccc1NC(=O)c1sccc1S(=O)(=O)N1CCc2ccccc2C1`, with 2%.
As to `O=C(N[C@H](c1ccccc1)C1CC1)N1CCN(S(=O)(=O)c2cccc(F)c2)CC1`, the “% Inhibition” value stood at 4%.
On to `COc1ccc(Cl)cc1CNC[C@H](C)O`, for which the “% Inhibition” value was -6%.
As to `c1cc(Cn2cnc3c2CCCC3)cs1`, the “% Inhibition” value is -15%.
Turning to `c1ccc(C[C@]2(c3ccccc3)CCNC2)cc1`, the “% Inhibition” value was determined as 1%.
For `CCOc1ccc(Nc2c3ccccc3nc3ccccc23)cc1`, the “% Inhibition” value stood at 86%.
In the case of `Cn1nc(C(=O)N2CCCCC[C@H]2C2CCCCC2)ccc1=O`, the “% Inhibition” value was -10%.
In the case of `CN1CCC(Nc2ncnc3c2cnn3C)C1c1ccc(Cl)cc1` (centres undefined), the “% Inhibition” value is 4%.
As to `Cc1nn(-c2nc3ccccc3[nH]2)c(O)c1Cc1ccccc1`, the “% Inhibition” value is given as 2%.
`COc1c(Cl)cc(Cl)cc1CNC(C)C`: the “% Inhibition” value was 4%.
Consider `Cc1cc(NC(=O)Cn2c(=O)n(CCc3ccccc3)c(=O)c3ccccc32)no1`, for which the “% Inhibition” value is 4%.
Take `O=C1CCCC1C(c1ccccc1)N(C1=NS(=O)(=O)c2ccccc21)c1ccccc1` (centres undefined): the “% Inhibition” value is -10%.
Turning to `COc1cccc([C@H]2CC(=O)Nc3nc(N4CCCCC4)sc32)c1`, the “% Inhibition” value is 6%.
Under `O=C(C[C@H]1CCC(=O)N(Cc2ccccc2)CC1)NC1CCN(Cc2ccccc2)CC1` stands -1%.
Under `COc1cc(NC(=O)c2cccc3c(Br)cccc23)ccc1NC(=O)c1ccccc1Cl` stands 0%.
As for `Cc1nc2cccnc2n1-c1cc(C(=O)NCc2ccccc2Cl)ccc1Cl`, the “% Inhibition” value worked out at -2%.
As for `O=C(Cc1ccc(Cl)cc1Cl)N1CCc2[nH]nc(C(=O)N3CCN(c4ccccc4)CC3)c2C1`, the “% Inhibition” value was -1%.
Turning to `COc1ccc(NC(=O)CN2N=C(C(=O)Nc3ccc(F)cc3)CCC2=O)cc1`, the “% Inhibition” value is -7%.
For `Cc1ncc(C(=O)Nc2cc3c(=O)[nH]cnc3cc2F)c(C2CC2)n1`, the “% Inhibition” value came to 3%.
Under `CNC(=O)c1cc(Br)cnc1NC` stands 3%; under `CCOC(=O)c1cnc(N2CCCC2)nc1C1CCN(C(=O)OC(C)(C)C)CC1`, -2%; under `COc1ccc(NC(=O)c2cc(C3CC3)nc3onc(C4CC4)c23)cc1Cl`, -3%.
